# Source: PubChem BioAssay
# Tb PYK inh: inhibitors of Trypanosoma brucei pyruvate kinase; TbPYK enzyme, Kinase-Glo Plus ATP luminescence, 45 min; AID 624173; Potency, µM (top dose mostly 76.8 µM), actives largely listed as inhibitors; 0.12% of 410,000 active; Q57TT1; also: nearly all actives have a fitted effect of over 50% in size
#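 Screened from lowest to highest concentration, compounds were pinned into TbPYK/substrate mixtures, and ADP (130 uM final) was added. Plates sat at room temperature for 45 min prior to Kinase-Glo Plus detection by luminescence.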
# Giardia FBPA inh: inhibitors of Giardia lamblia fructose-1,6-bisphosphate aldolase; A8B2U2; purified Giardia FBPA; Potency, µM (top dose mostly 59.6 µM), most hits filed as inhibitors; 0.71% of 290,000 active; also: nearly all actives have a fitted effect of over 55% in size
# Target sequence (A8B2U2 whole entry, looked up): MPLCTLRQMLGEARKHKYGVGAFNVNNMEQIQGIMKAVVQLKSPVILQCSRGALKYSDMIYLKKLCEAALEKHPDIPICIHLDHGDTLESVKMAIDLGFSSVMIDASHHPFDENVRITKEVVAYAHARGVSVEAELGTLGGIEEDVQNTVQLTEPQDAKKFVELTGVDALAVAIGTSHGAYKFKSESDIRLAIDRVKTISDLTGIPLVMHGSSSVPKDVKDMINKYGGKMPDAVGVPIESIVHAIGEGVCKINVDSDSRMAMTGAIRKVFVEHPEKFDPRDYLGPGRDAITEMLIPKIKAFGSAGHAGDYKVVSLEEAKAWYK
#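 40 nM FBPA preincubated 10 min at RT with compound (up to 57.5 uM final), then substrate plus GAPDH/TPI/NAD/arsenate coupling and diaphorase/resazurin added. Fluorescence read after 20 min at RT, 525/598 nm.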
# Shiga inhibitor: Shiga toxin inhibition; Vero cells, Shiga toxin protein synthesis inhibition reporter; inhibition, % at 38.7 µM; 9.2% of 290,000 active; AID 2315; in the data active = inhibition mostly above about 28%, no sharp cut-off; inactive = mostly below about 43%
# RE007 growth inh: less growth of the S. pombe RE007 Vpr strain; S. pombe RE007 Vpr strain, BacTiter-Glo ATP luminescence, 24 h; Potency, µM (series often up to 92.2 µM), most hits filed as inhibitors; 0.21% of 360,000 active; AID 651644; active = well fitted falling curve with a large enough effect; inconclusive = small, poorly fitted or top-dose-only effect; inactive = no such curve, though single readings can be large or run the other way; also: nearly all actives have a fitted effect of over 50% in size
#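 Fission yeast RE007 carrying one integrated HIV-1 vpr copy, seeded at OD 0.01 in PMG+AL medium with 23 nL pinned compound. Grown 24 h at 30 degrees; viability read by BacTiter-Glo luminescence after 5 min.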
# CHX counter: affects cycloheximide protein synthesis inhibition readout, counter-screen; cell reporter, cycloheximide protein synthesis inhibition counterscreen; max response, %; 12% of 300,000 active; AID 2314; in the data active = max response mostly above about 13%, no sharp cut-off; inactive = mostly below about 14%; also: read at 38.3 µM for the half of the compounds with a filed dose
# LmPK inhibitor: inhibitors of Leishmania mexicana pyruvate kinase; Q27686; purified LmPK, Kinase-Glo ATP luminescence, 1 h; Potency, µM (series often up to 57.5 µM), actives largely listed as inhibitors; 0.37% of 290,000 active; AID 1721
#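 Purified LmPK (0.1 nM) converted ADP (0.1 mM) to ATP with PEP (0.5 mM) in imidazole buffer pH 7.2 with KCl and MgCl2, 1 h at room temperature. ATP was read by Kinase-Glo luminescence; data normalized to uninhibited and no-enzyme controls.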
# Hits are given with their value; n = inactive; u = inconclusive; x = no result given; + = active, no number; [ ] = another dose, or the depositor's remark. This is one part of a sample in which hits are shown more often than they occur. Unless noted, calls follow the shape of the dose curve; as a rule, active = well fitted curve in the direction sought with a large enough effect; inconclusive = small, poorly fitted or top-dose-only effect, or another doubt; inactive = no such curve, though single readings can be large; an effect the other way counts as inactive or inconclusive.
SMILES,Tb PYK inh,Giardia FBPA inh,Shiga inhibitor,RE007 growth inh,CHX counter,LmPK inhibitor
Fc1ccc(CSc2nc3ccccc3[nH]2)cc1,n,n,131.7,u,49.1,22.4µM
CCN(CC)CCN(C)C(=O)CCc1nnc(-c2ccc(C)s2)o1,n,n,34,n,22,n
CCCCC/C=C\C/C=C\CCCCCCCCCC(=O)NCCCC(=O)O,x,n,x,x,x,x
O=C(C1CC1)N(Cc1ccco1)c1nc(-c2ccccc2)cs1,n,n,n,n,8.3,n
CCc1c(O)nc(SCC(=O)Nc2nc3ccccc3s2)n(-c2ccccc2)c1=O,n,n,n,n,n,n
CC(O)[C@@]1(O)CC[C@H]2[C@@H]3CC[C@H]4C[C@@H](O)CC[C@]4(C)C3=CC[C@@]21C (some centres not stated),n,x,x,n,x,x
O=C(Nc1ccc(Oc2ccc3ccccc3c2)cc1)c1ccco1,n,n,n,u,n,n
CN(Cc1ccccc1)C(=O)c1ccccc1NC(=O)C1=CSCCO1,n,x,n,n,n,n
CC(C)CCN1NC2(CCCC(C)C2)NC1=S (configuration not stated),n,n,n,n,n,n
Cc1nc2ccccc2c(N)c1C(=O)/C=C/c1ccccc1,n,n,n,n,n,n
CN1CCc2ccc(NC(=O)c3ccc(C(F)(F)F)cc3)cc2C1,n,n,25,n,14,n
Cc1ccc(C(=O)NC(=S)N2CCN(C)CC2)cc1,n,n,88,n,21,n
COc1cccc(Nc2nnc(SCC3CCCCO3)s2)c1 (configuration not stated),n,n,53.0,n,53.3,n
CCn1nc(C)c(CNC(=O)c2cc(COc3cncc(Cl)c3)on2)c1C,n,n,n,n,n,n
O=C(/C=C/c1cccc(F)c1)OCC(=O)N1CCCc2ccccc21,n,x,x,n,x,x
O=C(NC1C2CC3CC(C2)CC1C3)c1ccc(Br)o1 (configuration not stated),n,n,n,n,n,n
Clc1ccc(CO/N=C2\CCCc3nonc32)cc1,n,n,n,n,27,n
Cc1ccc2nc(N3CCN(C)CC3)[nH]c2c1,n,n,67.4,n,48.0,n
CN(C)C(=O)c1ccc(NC(=O)c2cncc(Br)c2)cc1,n,n,+,n,n,u
N#CC1=C2SCN(Cc3ccccc3)CN2C(=O)CC1c1cccs1 (configuration not stated),u,u,n,n,n,n
COC1=C/C(=C/c2c(N)n3cc(C)sc3nc2=O)C=CC1=O,n,n,45,x,42,n
Cc1ccc(C(=O)NC(=C(Cl)Cl)S(=O)(=O)c2ccc(Cl)cc2)cc1,n,n,87,n,48,n
CC(=O)Nc1ccc(SCC(c2ccccc2)N2CCN(CCc3ccccc3)CCC2=O)cc1 (configuration not stated),x,n,n,x,n,x
N#C/C(=C\c1ccc(OCc2ccc(Cl)cc2)cc1)C(=O)Nc1cccc(C(=O)O)c1,n,n,34,n,18,n
CCOC(=O)CSc1nc(C)c2ccccc2n1,n,n,n,n,11,n
SMILES,Tb PYK inh,Giardia FBPA inh,Shiga inhibitor,RE007 growth inh,CHX counter,LmPK inhibitor
COC(=O)c1ccc2c(=O)n(C3CCCCC3)c(SCC#N)nc2c1,n,n,71,n,n,n
Cc1cc(Cl)ccc1OCCCC(=O)N1CCCCC1,n,n,n,n,34.8,n
CCOc1cc(/C=N/NC(=O)CSc2nncn2C)ccc1OCc1ccccc1,n,n,n,n,n,n
Brc1ccccc1/C=N/Nc1ccccn1,n,n,50.9,n,23.8,n
CC/C(=N\NC(=S)Nc1ccccc1)c1c(O)[nH]c(=O)[nH]c1=O,n,u,32,n,29,n
Cc1cc(NS(=O)(=O)c2ccc(N3C(=O)C4C5C=CC(C5)C4C3=O)cc2)nc(C)n1 (configuration not stated),n,n,n,n,14,n
CC(C)(C)OC(=O)N1CCC(c2c(C(=O)NCc3cccs3)cnn2-c2cccc(F)c2)CC1,n,x,x,x,x,x
Cc1cccc(CNC(=O)c2ccc(C)c(-n3c(C)nc4cccnc43)c2)c1,n[15.4 µM],x,x,x,x,x
COc1ccc(C(=O)NC(=S)SCC(=O)O)cc1,n,u,26,n,15,n
Cc1ccc2c(c1)N(CC(=O)N1CCCC1)C(=O)c1cccnc1O2,n,x,n,n,n,n
CCCS(=O)(=O)NCCc1cc2ccc(C)cc2[nH]c1=O,n,n,28,n,12,n
O=S(=O)(c1ccc(Cl)c(NC(=S)N/N=C/c2ccc(O)cc2)c1)N1CCOCC1,n,n,n,n,18,n
CSc1nsc(SCC(=O)Nc2ccccn2)n1,n,n,41.7,n,23.1,n
COc1ccccc1C(=O)Nc1nc(-c2ccccc2)ns1,n,x,x,x,x,x
O=C(Cn1cc(Cl)ccc1=O)c1ccc(Cl)cc1,n,n,n,n,16.1,n
CCCCSc1nnc2c(n1)OC(C)N(C(C)=O)c1ccccc1-2 (configuration not stated),n,x,x,x,x,x
CCc1ccc(C(=O)COC(=O)c2ccccc2OC)cc1,n,x,133,n,43,u
C=CCn1c(NCc2ccc(N(C)C)cc2)nc2ccccc21,n,n,+,n,32.9,n
COc1cc(/C=C(/C#N)c2ccccc2F)ccc1OCc1ccccc1,n,n,53,n,34,n
O=C(CSc1nnc(-c2ccc(Cl)cc2)o1)N1CCOCC1,n,n,81.1,n,53.1,n
N#C/C(=C\c1cccnc1)c1nc2ccccc2[nH]1,n,n,57,n,36,n
C(=C1c2ccccc2-c2ccccc21)c1ccccn1,n,x,x,n,x,x
COc1ccc2oc(=N)c(C(=O)Nc3ccc(C)cc3)cc2c1,n,n,n,n,n,n
CSCC[C@H](NC(=O)[C@@H]1CCCN1C(=O)[C@H](CCCN=C(N)N)NC(=O)[C@H](CC(C)C)NC(=O)[C@@H]1CCCN1C(=O)[C@@H](NC(=O)[C@@H](N)CCC(N)=O)C(C)C)C(=O)N[C@H](C(=O)N[C@@H](Cc1ccc(O)cc1)C(=O)N[C@@H](CCCCN)C(=O)O)[C@@H](C)O,x,n,n,x,n,x
COCCCNC(=O)c1ccc(S(=O)(=O)c2ccc(Cl)cc2)c(NC(C)=O)c1,n,n,n,n,n,n
SMILES,Tb PYK inh,Giardia FBPA inh,Shiga inhibitor,RE007 growth inh,CHX counter,LmPK inhibitor
CC1(C(=O)Nc2cccc(C#N)c2)CCN1C(=O)C/C=C/c1ccccc1 (configuration not stated),n,x,x,n[18.4 µM],x,x
Cc1cc(C)cc(OCC(=O)Nc2nc(-c3ccccn3)cs2)c1,n,x,x,n,x,x
CC(=O)Nc1c(Nc2ccccc2)c2ccccc2oc1=O,n,n,n,n,n,n
Cc1ccc(N2C(=O)NC(=O)/C(=C\C=C\c3ccco3)C2=O)cc1,n,n,56.3,n,61.0,n
CCCCCCCCN1C(=O)[C@H](CC(=O)N2CCSCC2)C[C@@]2(C(=O)OCC)CCCC=C12,n,x,x,n,x,x
COc1cc(C)c(C)cc1S(=O)(=O)Nc1cccc(-c2ccc(N3CCOCC3)nn2)c1,n,x,x,x,x,x
COc1ccc(C2=NN(C(C)=O)C(c3cccs3)C2)cc1OC (configuration not stated),n,n,34.9,n,22.0,n
C=CCn1c(C)cc(C2=NNC(=NCc3ccccc3)SC2)c1C,n,n,111,n,62,n
